Inconclusive results are not listed. A number with no mark means an inactive call. Calls of active or inactive are those of the source. Calls follow the shape of the dose curve; as a rule, active = well fitted cell-killing curve with a large enough effect; inconclusive = small, poorly fitted or top-dose-only effect, or effect the other way; inactive = flat fitted curve, though single readings scatter.

This passage reports Potency and activity change, negative = cytotoxicity results from PubChem BioAssay (NCATS).
% is scaled to controls: 0 for no effect and ±100 for the full control effect; potency is read from the fitted curve at half-maximal effect.

This test has as its system SKOV3. Put plainly: Primary qHTS to identify gynecologic anti-cancer compounds using libraries of approved drugs and bioactive compounds (AID 1345084). Also: nearly all actives have a fitted effect of over 55% in size. To be noted: Gynecologic cancer cell panel viability, ATPlite luminescence, 48 h; series mostly up to 57.5 µM. Summed up: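 Measured: luminescence after ATPlite addition (15 min, RT). Exposure: 48 h, 37 C, 5% CO2.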
(Quantitative high-throughput screening tests each substance at several concentrations.)
Consider `COc1cc2c(Nc3cc(F)c(Cl)c(Cl)c3)ncnc2cc1OCC1CCCN(C)CCC1`, for which the Potency is 17.8 µM (active). With `Cc1cc(C(=O)Nc2cc(Oc3ccc4nc(NC(=O)C5CC5)cn4n3)ccc2C)n(C)n1`, the Potency is 10 µM (active). Regarding `C=CC(=O)Nc1cccc(Nc2nc(Nc3ccc(NC4CN(CCF)C4)cc3OC)ncc2C(F)(F)F)c1`, the Potency is 12.6 µM (active). Turning to `CC12CCC(OC3OC(CO)C(O)C(O)C3OC3OC(CO)C(O)C(O)C3O)CC1CCC1C2CCC2(C)/C(=C3/COC(=O)C3)CCC12O` (stereo not given), the Potency result was “inactive”. On the same count and under the same terms, the same measure for `CC1CCC/C=C/C(=O)c2c(O)cc(O)cc2CC(=O)O1` (stereo not given): 22.4 µM (active). Consider `CC(=O)O[C@H]1CC(C)(C)CC2[C@]13CO[C@@]21CCC2[C@@]4(C)CC[C@H](O[C@@H]5OC[C@H](O[C@@H]6O[C@H](CO)[C@@H](O)[C@H](O)[C@H]6O[C@@H]6OC[C@@H](O)[C@H](O)[C@H]6O)[C@H](O)[C@H]5O[C@@H]5O[C@H](CO)[C@@H](O)[C@H](O)[C@H]5O)[C@@](C)(CO)C4CC[C@@]2(C)[C@]1(C)C[C@H]3O` (stereo not given in full), for which the activity change, negative = cytotoxicity is -11.7% [at 11.6 µM]. Regarding `C=C[C@@]12COC(=O)C(=C)[C@@H]1[C@@H](O)[C@H](C(=C)C(=O)OC)[C@@H](O)C2`, the Potency entry was “inactive”. `CN(CC1COCCO1)S(=O)(=O)Nc1ccc2ccc3ncc(-c4cnn(C)c4)cc3c(=O)c2c1` (stereo not given): the Potency is 15.8 µM (active). On the same count and under the same terms, next, `C=C[C@@]1(C)CCC2C(=CCC3[C@]2(C)CCC[C@@]3(C)C(=O)O)C1` (stereo not given in full): “inactive”. `NCCOc1cc(C(=O)Nc2cc(OCCN)c3ccccc3n2)nc(C(=O)Nc2cc(OCCN)c3ccccc3n2)c1`: the Potency is 8.91 µM (active). `Oc1ccc(-c2cnc3ccc(NCc4ccco4)nn23)cc1`: the Potency is 14.1 µM (active). With `CC(C)n1cnc2c(-c3cnc(N)nc3)nc(N3CCOCC3)nc21`, the Potency is 1.26 µM (active). Regarding `NCC1CCN(c2nccc(-c3ccc4ccccc4c3)n2)CC1`, the Potency was 22.4 µM (active). Consider `C=CC(=O)Nc1ccc(CN2C(=O)N(c3cc(OC)cc(OC)c3)Cc3cnc(Nc4ccc(N5CCN(C)CC5)cc4)nc32)cc1`, for which the Potency is 15.8 µM (active). Regarding `COc1ccc(-c2ccccc2)cc1NS(=O)(=O)c1cc(Cl)cc(Cl)c1O`, the Potency entry is “inactive”. On the same count and under the same terms, the same measure for `Cn1ncnc1[C@H]1c2n[nH]c(=O)c3cc(F)cc(c23)N[C@@H]1c1ccc(F)cc1`: “inactive”; for `Nc1nccc(-c2c(-c3ccc(F)cc3)ncn2C2CCCCC2)n1`: “inactive”. Take `O=C(Nc1ccnc(NC(=O)C2CC2)c1)c1c(Cl)cccc1Cl`: the Potency result was “inactive”.

In the case of `C=C1CC[C@@H]2[C@](C)(CO)[C@H](O)CC[C@@]2(C)[C@@H]1C/C=C1/C(=O)OCC1O` (stereo not given in full), the Potency entry was “inactive”. Same read-out and setting: next, `COC(=O)CC(O)CC(O)/C=C/c1c(C)ccc2c1C(OC(C)=O)CC(C)C2` (stereo not given): “inactive”; `CN(C)CCN(Cc1ccc(-c2ccc(CNCCc3ccccc3)cc2)cc1)C(=O)CCC1CCCC1`: 15.8 µM (active). `CC(=O)O[C@H]1[C@H](O)C[C@@]2(C)C(CC[C@]3(C)C2CC=C2C4CC(C)(C)CC[C@]4(C(=O)O)CC[C@]23C)C1(C)C` (stereo not given in full): the Potency was 11.2 µM (active). Consider `C[C@@]12C(=O)N(c3ccc(C(=O)Nc4cccc5cccnc45)cc3)C(=O)[C@@H]1[C@@H]1C=C[C@H]2C1`, for which the Potency result was “inactive”.

Consider `CCC1C(=O)N(C)c2cnc(Nc3ccc(C(=O)NC4CCN(C)CC4)cc3OC)nc2N1C1CCCC1` (stereo not given), for which the Potency was 6.31 µM (active).

As for `C=C(C)C(=O)O[C@H]1[C@H]2C(=C)C(=O)O[C@@H]2C[C@@H](C)[C@@H]2O[C@@H]2C(=O)[C@](C)(O)[C@@H]1OC(=O)C(=C)C`, the Potency was 10 µM (active). For the compound `C=CS(=O)(=O)NC1CCN(C(=O)CNc2cc(I)c(Cl)cc2OC)CC1`, the Potency result was “inactive”.

Take `COc1ccc(-c2cc3onc(-c4ccncc4)c3c(=O)n2C)cc1`: the Potency was 1.78 µM (active).

As to `COc1c(C)cnc(Cn2cc(C#CCC(C)(C)O)c3c(Cl)nc(N)nc32)c1C`, the Potency was 0.251 µM (active). `C=C1C(=O)O[C@@H]2C3=C(C)CCC[C@]3(C)CC[C@@]12O`: the Potency result is “inactive”. Regarding `COc1cc(N2CCC(N3CCN(C)CC3)CC2)ccc1Nc1ncc(Cl)c(Nc2ccccc2P(C)(C)=O)n1`, the Potency is 8.91 µM (active).
